Data taken from PMC10668032, “Altered binding affinity of SIX1-Q177R correlates with enhanced WNT5A and WNT pathway effector expression in Wilms tumor”.
Whole data set: some 33,000 sequences, median “e-score” near -0.05, cut for the highest 2% near 0.38. This is one part of a sample in which the highest values are shown more often than they occur.

target: T1, SIX1-Q177R homeodomain (human, UniProt Q15475 108-198, Q177R); experiment: universal protein binding microarray; Universal all-10-mer PBM (8x60K, AMADID 030236), 300 nM GST-tagged protein, Alexa Fluor 488 anti-GST; buffer, salt, pH and temperature not stated (as in Berger); high values mean tight binding; details: protein: ivt; tags: N-terminal GST; dsDNA, one strand shown
T1 sequence: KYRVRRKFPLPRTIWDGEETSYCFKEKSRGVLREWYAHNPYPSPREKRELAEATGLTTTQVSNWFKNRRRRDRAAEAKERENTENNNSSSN
How it was run: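 Binding of GST-tagged homeodomains is given as 8-mer E-scores from the Universal PBM Analysis Suite. The proteins were produced by in vitro transcription/translation, quantified by anti-GST western blot against a recombinant GST standard curve, and applied in duplicate at 300 nM final concentration to universal 'all 10-mer' protein binding microarrays (8×60K format).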

Sequence	binding signal [E-score]
ACACTCTC	0.3915 ± 0.00342
ACACAGAT	0.167 ± 0.0587
CGACACGC	0.424 ± 0.0203
CCCCTCTA	0.2508 ± 0.000354
AACACGGT	0.383 ± 0.0148
AATAGCAC	0.202 ± 0.00634
ACACGAGG	0.3796 ± 0.00182
ACCCAGGC	0.162 ± 0.0568
AAGACACC	0.4713 ± 0.00312
GGATCCCA	0.235 ± 0.0247
CTCCCTAA	0.165 ± 0.0334
CCCCTGCA	0.17 ± 0.016
CCCTGTAC	0.173 ± 0.0309
CACACGAG	0.238 ± 0.00672
GTACTCCA	0.178 ± 0.0308
AGAAACAC	0.408 ± 0.0147
GGGGTTAA	0.198 ± 0.00273
ACCCCCAT	0.272 ± 0.0289
CACTAGGG	0.201 ± 0.0297
CACGAGAC	0.154 ± 0.0312
CACCACAG	0.322 ± 0.0259
ATACGCGA	0.151 ± 0.036
TCACACCA	0.434 ± 0.00571
CTACGACA	0.172 ± 0.0171
CGTGTTGA	0.358 ± 0.0177

Sequence	binding signal [E-score]
GATACTCA	0.16 ± 0.00991
CAGGTACA	0.187 ± 0.0255
GACACGTA	0.39 ± 0.0131
AGGGTAAG	0.152 ± 0.023
GGAGACAC	0.397 ± 0.0125
TACACAAA	0.247 ± 0.0503
ACACGGGG	0.4516 ± 0.00397
ATAACCCC	0.266 ± 0.0237
CCGTGTAC	0.4382 ± 0.00199
CCCTTCCC	0.181 ± 0.0277
AGGTCGTG	0.264 ± 0.0209
AACTGGTG	0.364 ± 0.0186
TCGTTACA	0.278 ± 0.00887
ACACCCCA	0.4705 ± 0.00327
ATACCGCG	0.238 ± 0.0151
AGTTACAC	0.449 ± 0.0313
GGGGGTAC	0.331 ± 0.0182
TGCCGACA	0.177 ± 0.00329
CACACACG	0.248 ± 0.0453
AAACACGT	0.307 ± 0.0183
AACGAGTG	0.189 ± 0.0329
TAGTATCA	0.221 ± 0.0229
GTCGGATA	0.292 ± 0.00296
AGACCCCC	0.214 ± 0.0497
GTGTTTAA	0.375 ± 0.015

Sequence	binding signal [E-score]
CACCGCCG	0.375 ± 0.0128
ACGTACAC	0.436 ± 0.00504
GCCGTGTA	0.419 ± 0.00774
ACACAGCC	0.164 ± 0.059
CCCCGAAC	0.181 ± 0.00559
TACCCGTA	0.168 ± 0.00327
AACCCACA	0.157 ± 0.00573
GTATCGCA	0.234 ± 0.0133
ACTAACAC	0.427 ± 0.0173
GCACCCGA	0.235 ± 0.00309
AACACGTC	0.309 ± 0.0249
CGGACACC	0.48 ± 0.00522
ATAAACAC	0.365 ± 0.0198
CGAAAACA	0.186 ± 0.0616
CACCATGC	0.297 ± 0.00858
ATAAGGTG	0.217 ± 0.0216
ACCCCGCT	0.209 ± 0.0248
ATGTGTCA	0.253 ± 0.0258
GGAGTAAA	0.222 ± 0.0733
GGATAAAC	0.169 ± 0.0541
CGTGTAGC	0.416 ± 0.0198
CGGTGCCA	0.19 ± 0.0233
AAACCACA	0.2156 ± 0.00176
CCGAACAC	0.4236 ± 0.00158
ATTAAAAC	0.158 ± 0.019

Sequence	binding signal [E-score]
GCGGATAC	0.2681 ± 0.00246
ATGTGTCG	0.188 ± 0.0615
GTATCCAC	0.287 ± 0.00341
ACACCCAA	0.4542 ± 0.000742
CCGAGCAC	0.178 ± 0.0032
CGGGTATC	0.374 ± 0.0147
TGGGAACA	0.172 ± 0.0191
ACTTGCAC	0.175 ± 0.00796
ACACCGTG	0.472 ± 0.00577
GTATACAA	0.155 ± 0.0122
ATGGAGTG	0.274 ± 0.0146
CCGATACC	0.361 ± 0.0126
ACCCTGAA	0.21 ± 0.0501
AAGGATAC	0.275 ± 0.00871
GCGTTTAC	0.16 ± 0.0218
GGAGTCCC	0.171 ± 0.00561
TCACCCCA	0.184 ± 0.0578
CCGGATCG	0.199 ± 0.0134
GTGGGGTA	0.278 ± 0.0225
CCCTCGAC	0.176 ± 0.00448
AGTCGGGG	0.158 ± 0.0158
CGAACACG	0.3556 ± 0.00281
CTCCCGAC	0.1532 ± 0.000212
CTTGACAC	0.42915 ± 0.000184
ACCGGAGT	0.25 ± 0.0191

Sequence	binding signal [E-score]
GACTCCTA	0.2147 ± 0.000728
AGAGTAAC	0.163 ± 0.0176
CTAGTCAC	0.19 ± 0.0126
CACGGTGG	0.26 ± 0.0142
ACTCCTCT	0.174 ± 0.0278
GTATGACA	0.257 ± 0.00319
GACCCCAC	0.2185 ± 0.00167
AGTGTTAA	0.394 ± 0.0556
ACCCCGAC	0.265 ± 0.018
ACGGGTAT	0.277 ± 0.00631
AGTGTAAT	0.413 ± 0.0369
GAGTGCTA	0.152 ± 0.00664
CTTTCACA	0.24 ± 0.00834
ATGTGTAC	0.23 ± 0.0242
AAGACGTG	0.166 ± 0.073
ACTGACCC	0.213 ± 0.011
AGATAGAC	0.154 ± 0.0062
CAGTGTAA	0.42 ± 0.0273
CACCGGTG	0.418 ± 0.0109
AGTGTACA	0.418 ± 0.0292
ACCCCACG	0.267 ± 0.00597
CCTGGGTA	0.164 ± 0.00425
AAGTGTCA	0.418 ± 0.0194
CACTAAAG	0.185 ± 0.042
CACCATGG	0.343 ± 0.0218

Sequence	binding signal [E-score]
CCCCTACC	0.237 ± 0.0383
GAAGATAC	0.16 ± 0.0546
CACTCGGA	0.177 ± 0.0507
GACTCCCC	0.161 ± 0.0189
ATACACGA	0.38 ± 0.00658
ATGATACC	0.335 ± 0.0146
GTGTGAAA	0.356 ± 0.00667
ACGCCCAG	0.1915 ± 0.000269
AGCACCGG	0.206 ± 0.0351
GACACATA	0.234 ± 0.0761
GTGTCACA	0.462 ± 0.00507
CGGGTTAC	0.159 ± 0.0432
GCGGATAA	0.162 ± 0.0348
GCTGATAC	0.243 ± 0.0143
CGACACCG	0.4907 ± 0.00417
AGCCGGTG	0.282 ± 0.011
CTGACGCC	0.185 ± 0.012
AACCCCCA	0.209 ± 0.0281
AGGGTATA	0.199 ± 0.0079
CCGGTTAC	0.1852 ± 0.000205
CGGGTAAA	0.194 ± 0.0165
AGTGTGCC	0.159 ± 0.0249
AGTGTCGG	0.4212 ± 0.00372
CACGTGCG	0.171 ± 0.0176
ACCCCTAT	0.172 ± 0.00706

Sequence	binding signal [E-score]
ACCAAGTG	0.208 ± 0.0393
AGGGTAGG	0.176 ± 0.00576
ACTGGATC	0.155 ± 0.0197
CGTATACA	0.241 ± 0.0194
ATCACACG	0.318 ± 0.0128
GATGACAC	0.4656 ± 0.00203
ACGCGAGT	0.162 ± 0.045
GCGACACC	0.487 ± 0.00655
CACCCAGG	0.284 ± 0.0239
ACTCCGCG	0.22 ± 0.00707
CACGAACA	0.25 ± 0.0125
GCGTTACA	0.201 ± 0.00911
CACCGCAC	0.333 ± 0.0118
AGTGTTAT	0.395 ± 0.041
TGTATCAA	0.158 ± 0.0316
CCGGTGTA	0.4859 ± 0.00134
CCAGTGTC	0.431 ± 0.00754
GTGTCAAC	0.443 ± 0.00646
AGGCGGGG	0.159 ± 0.0183
CACGCGTA	0.184 ± 0.0106
GGGGTGTA	0.4856 ± 0.000757
CGAATCCG	0.166 ± 0.0303
GTACACCA	0.4849 ± 0.00112
